TRPV1 potentiator: HTS Assay for Compounds that Act as Potentiators of the Vanilloid Receptor 1; Transient receptor potential cation channel subfamily V member 1 (Homo sapiens), Q8NER1; TRPV1-expressing cells, Fluo-8 calcium influx, capsaicin EC20 potentiation; potentiation, % at 8.33 µM; hit rate 0.02% among 320,000; AID 540277, 2011; in the data active means potentiation above about 80%; inconclusive means between about 30% and that limit; further: 0% is about no effect
Target sequence (Q8NER1 whole entry, looked up): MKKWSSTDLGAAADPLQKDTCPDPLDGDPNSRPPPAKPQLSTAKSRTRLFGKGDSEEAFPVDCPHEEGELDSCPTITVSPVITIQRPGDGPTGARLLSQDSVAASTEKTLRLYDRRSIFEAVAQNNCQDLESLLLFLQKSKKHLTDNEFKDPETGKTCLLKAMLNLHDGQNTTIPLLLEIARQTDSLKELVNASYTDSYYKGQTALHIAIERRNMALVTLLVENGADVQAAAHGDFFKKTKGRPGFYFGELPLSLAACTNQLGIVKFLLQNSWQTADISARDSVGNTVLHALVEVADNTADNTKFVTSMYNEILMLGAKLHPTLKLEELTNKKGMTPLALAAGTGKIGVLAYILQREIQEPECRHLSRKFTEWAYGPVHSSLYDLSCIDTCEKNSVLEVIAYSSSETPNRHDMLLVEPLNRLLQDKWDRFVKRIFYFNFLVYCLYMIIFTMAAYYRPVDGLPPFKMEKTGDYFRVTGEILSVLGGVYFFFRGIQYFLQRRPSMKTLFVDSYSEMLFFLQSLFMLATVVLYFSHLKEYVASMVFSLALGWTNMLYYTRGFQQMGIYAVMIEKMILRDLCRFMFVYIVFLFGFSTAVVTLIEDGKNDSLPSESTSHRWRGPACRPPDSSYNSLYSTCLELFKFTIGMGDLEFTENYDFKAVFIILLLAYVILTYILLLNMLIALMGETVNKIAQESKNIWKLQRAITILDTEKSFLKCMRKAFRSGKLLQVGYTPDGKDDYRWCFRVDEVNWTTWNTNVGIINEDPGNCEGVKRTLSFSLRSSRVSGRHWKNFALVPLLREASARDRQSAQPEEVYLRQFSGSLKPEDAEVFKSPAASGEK
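TRPV1-expressing cells were cultured overnight at 35.5C and loaded with Fluo-8 calcium dye for 40 to 90 min at room temperature. After a 10 s baseline, compound was added and calcium influx was read kinetically for 3 min (ex 480/em 520 nm).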
D1 PAM: Potentiators of Human D1 Dopamine Receptor: qHTS. D(1A) dopamine receptor (Homo sapiens), P21728. HEK293 TREx D1 cells, calcium flux, dopamine EC20 potentiation. potentiation, % at 10 µM. hit rate 0.036% among 360,000; in the data active means potentiation above about 30%; further: 0% is about no effect
D1 ag: Allosteric Agonists of the Human D1 Dopamine Receptor: qHTS. D(1A) dopamine receptor (Homo sapiens), P21728. HEK293 T-REx D1 cells, calcium flux, agonist mode. activation, % at 2 µM. hit rate 1% among 360,000. AID 504660, 2011; in the data active means activation above about 30%; further: 0% is about no effect
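Inducible HEK293 T-REx D1 cells, force-coupled to calcium signalling, were plated at 4000 cells/well with tetracycline and held overnight at 30 C. After no-wash calcium dye loading, compound-evoked calcium rise over 180 s flagged agonists.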
D1 antagonist: Antagonist of Human D 1 Dopamine Receptor: qHTS | hit rate 3.2% among 360,000 | activity change, negative = inhibition, % at 10 µM | HEK293 TREx D1 cells, calcium flux, dopamine EC80; stronger effect = lower value | D(1A) dopamine receptor (Homo sapiens), P21728; in the data active means activity change below about -30%; further: on the % scale 0 is the no-effect control and ±100 the full control effect
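After overnight tetracycline induction at 30 C, force-coupled D1 HEK293 cells took up a no-wash calcium dye at room temperature. Compounds were added and monitored 180 s, and the response to EC80 dopamine was then recorded.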
TRPV1 ag: HTS Assay for Compounds that Act as Agonists of the Vanilloid Receptor 1. TRPV1-expressing cells, Fluo-8 calcium influx, agonist mode. activation, % at 8.33 µM. hit rate 0.19% among 320,000. AID 540275, 2011; in the data active means activation above about 80%; inconclusive means between about 30% and that limit; further: 0% is about no effect
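Fluo-8 calcium influx in TRPV1-expressing cells, kinetic read (ex 480/em 520 nm). Compound added and read 3 min for agonist activity, followed by capsaicin at EC20 final and 2 min further read for enhancement.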
The depositor's hits bear a star; ? = inconclusive; nt = no result given; ! = not active in a repeat. In the library only some 4.2% were active in any assay of this set; here they are far more common.

SMILES	TRPV1 potentiator	D1 PAM	D1 ag	D1 antagonist	TRPV1 ag
CCCc1cc(C(=O)N2CCN(c3ccccc3C)CC2)cs1	-9	-10	2	-43*	?
CC(=O)NC12CC3CC(C1)CC(C(=O)Nc1c(C)n(C)n(-c4ccccc4)c1=O)(C3)C2	0	0	3	-41*	-4
CSc1ccc(CN2CCN(C(=O)c3ccc([N+](=O)[O-])cc3)CC2)cc1	-2	-10	9	-60*	6
Cc1ccc(S(=O)(=O)N2CCN(c3ncnc4sccc34)CC2)cc1C	20	-6	9	-15	9
CCOc1ccc(-c2c(C(=O)N/N=C(\C)c3ccco3)nnn2-c2nonc2N)cc1	0	7	24	51	12
Cc1cc(Br)cc2c1N(Cc1ccccc1OC(C)C)C(=O)C2=O	nt	-1	1	-51*	nt
O=C(Cn1nc(Cc2cccnc2)c2ccccc2c1=O)Nc1cccc(C(F)(F)F)c1	nt	1	0	5	nt
COc1ccc(/C=C2\SC(=S)N(CCC(=O)N(CCO)c3ccccc3)C2=O)cc1OC	-5	2	4	-1	-1
COc1cccc(CNCCSc2nnnn2C)c1OCc1ccc(Cl)cc1	nt	-2	6	-15	nt
COc1cccc(NC(=S)NCc2ccc(F)cc2)c1	-17	0	4	-9	?
COc1cc(/C=C/C(=O)OCC(=O)Nc2ccc([N+](=O)[O-])cc2)ccc1O	-16	-1	31*	-14	24
CC1CC(C)CN(S(=O)(=O)c2cccc(C(=O)N3CCN(c4ccc(F)cc4)CC3)c2)C1 (stereo not given)	-12	6	5	-2	19
COc1cc(O)c(C(CCN2CCCC2)c2ccc(N(C)C)cc2)c(OC)c1 (stereo not given)	-13	-5	5	-2	5
Cc1oc2ccc(O)c(CN3CCN(C)CC3)c2c1C(=O)Nc1cccc(C(F)(F)F)c1	nt	4	62*	-46*	nt
CCOc1ccc(NC(=O)CSc2oc(-c3ccco3)nc2S(=O)(=O)c2ccccc2)cc1	nt	-1	3	-4	nt
CCN(CC)CCN(C(=O)c1ccc2ncsc2c1)c1nc2cc3c(cc2s1)OCO3	-10	-3	1	-46*	5
CC(=O)C1=C(O)C(=O)N(Cc2cccnc2)C1c1ccc(C(C)C)cc1 (stereo not given)	0	-3	-1	-10	-1
CCOc1ccc(-n2c(=O)c3c(C)c(C)sc3n(Cc3cc(=O)n4cc(Cl)ccc4n3)c2=O)cc1	nt	1	-1	-42*	nt
CCOc1ccc(S(=O)(=O)Nc2cccc(-c3ccc(N4CCC(C)CC4)nn3)c2)cc1	nt	7	0	-9	nt
CCOc1ccc(NC(=O)CN(C)C(=O)c2ccc(=O)[nH]c2)cc1OCC	12	-21	1	-77*	-2
O=C(Nc1ccccc1Cc1ccccc1)c1ccccc1NS(=O)(=O)c1ccc(Cl)s1	14	-7	28	-60*	0
COc1cccc(CNC(=O)CCc2nnc3n(CC(C)C)c(=O)c4ccccc4n23)c1	nt	-3	0	18	nt
Cc1ccc(-c2cc(C(F)(F)F)n3nc(C(=O)Nc4sc5c(c4C#N)CCC(C)C5)cc3n2)cc1 (stereo not given)	nt	-6	0	-37*	nt
Cc1noc(C)c1COc1ccccc1C(=O)NCCc1ccc(Cl)cc1	-11	-3	5	0	?
CC(C)c1ccc(CN2CCN(C(=O)CSc3nnnn3C3CC3)CC2)cc1	-13	-2	5	-36*	18
SMILES	TRPV1 potentiator	D1 PAM	D1 ag	D1 antagonist	TRPV1 ag
CC(=O)Nc1sc2c(c1C(c1cccc(Cl)c1)N1CCN(CCO)CC1)CCCC2 (stereo not given)	-3	-5	15	-30*	11
CCOc1ccc2nc(Cl)c(C3CC(c4ccc(C)cc4)=NN3C(=O)CCC(=O)O)cc2c1 (stereo not given)	nt	3	-1	5	nt
COc1ccc(CNS(=O)(=O)c2ccc(N3CCCCS3(=O)=O)cc2)cc1	nt	-1	16	-14	nt
CN1CCc2cccc3c2[C@@H]1Cc1ccc(O)c(O)c1-3	3	-7	17	-58*	5
Fc1cccc(CSc2ncnc3c2oc2ccccc23)c1	-10	-5	2	-93*	5
Cc1nc(C)c(-c2csc(Nc3ccc(F)cc3)n2)s1	0	-6	0	-38*	0
Cc1ccc(Cn2c(CN3CCN(c4cccc(Cl)c4)CC3)nc3c2c(=O)n(C)c(=O)n3C)cc1	nt	11	12	42	nt
CCN(CC)S(=O)(=O)c1ccc(NC(=O)c2ccc(N(C)S(C)(=O)=O)cc2)cc1	-28	-12	8	-36*	25
O=C(NCc1ccccc1)c1onc(CSc2ccccc2)c1C(=O)NCC1CC1	3	-2	46*	-51*	22
Cc1cccc(NC(=O)Nc2cccnc2)c1C	-10	0	2	0	9
Cc1cccc(OCCSc2nc3ccc(NC(=O)COc4ccccc4F)cc3s2)c1	nt	1	7	-26	nt
O=C(COC(=O)C1CCN(c2ccc(C(F)(F)F)cn2)CC1)Nc1ccc(Cl)cc1	3	-13	11	-22	3
COc1cccc(CNC(=S)Nc2ccc(Cl)cc2C)c1	-23	0	8	-15	81*
C=CCn1c(=O)/c(=C/c2ccc(C)o2)s/c1=C(/C#N)C(=O)c1ccccc1	6	-6	58*	-3	14
COC(=O)c1ccc(OCC(O)CN2C(=O)c3ccccc3C2=O)cc1 (stereo not given)	-19	-11	3	-31*	19
COc1ccc(NC(=O)C(=O)NCCc2csc3nc(-c4ccccc4C)nn23)cc1	nt	4	0	-8	nt
CCOC(=O)c1ccc(Nc2ncnc3ccccc23)cc1	-4	3	2	-2	?
Cc1cc(C)cc(NC(=O)CCN2C(=O)c3ccccc3S2(=O)=O)c1	-7	-4	5	4	-4
Cc1ccc(C)c(N2CCN(c3nc4ccccc4n4c(C)nnc34)CC2)c1	nt	-3	3	5	nt

Compound activity from PubChem.
